Test results as given in PubChem BioAssay AID602397 (The Scripps Research Institute Molecular Screening Center, 2012).
This is one part of the list. A number with no mark means an inactive call. How the calls were made is not given here.

Assay: GFP fluorescence inhibitors and quenchers, late-stage follow-up, artefact control for Rin1-Abl interaction inhibitor project, biochemical, dose response (AID 602397)
Settings: GFP fluorescence quenching counterscreen

Structure (SMILES): CN(Cc1c(F)cccc1Cl)C(=O)CNC(=O)c1ccc2c(c1)OCO2
- IC50: > 67.5 µM
